Screening data deposited in PubChem BioAssay by several laboratories.
Shown are actives, neighbours in structure and some others; about 1.5% of the full set was active somewhere.
GLD-1 TGE inh: GLD-1/TGE RNA complex disruptors, primary screen, biochemical, fluorescence polarization | Female germline-specific tumor suppressor gld-1 (Caenorhabditis elegans), Q17339 | purified GLD-1 + fluorescein TGE RNA | inhibition, % at 5.96 µM | 320,000 compounds, 0.44% hits | AID 2280, 2010;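 active means percent inhibition above a per-plate cutoff, the plate mean of test compounds plus 3 SD, cut at about 30% in these data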;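 further: 0% = DMSO wells with GLD-1 and probe and 100% = wells lacking GLD-1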
Target sequence (Q17339 whole entry, looked up): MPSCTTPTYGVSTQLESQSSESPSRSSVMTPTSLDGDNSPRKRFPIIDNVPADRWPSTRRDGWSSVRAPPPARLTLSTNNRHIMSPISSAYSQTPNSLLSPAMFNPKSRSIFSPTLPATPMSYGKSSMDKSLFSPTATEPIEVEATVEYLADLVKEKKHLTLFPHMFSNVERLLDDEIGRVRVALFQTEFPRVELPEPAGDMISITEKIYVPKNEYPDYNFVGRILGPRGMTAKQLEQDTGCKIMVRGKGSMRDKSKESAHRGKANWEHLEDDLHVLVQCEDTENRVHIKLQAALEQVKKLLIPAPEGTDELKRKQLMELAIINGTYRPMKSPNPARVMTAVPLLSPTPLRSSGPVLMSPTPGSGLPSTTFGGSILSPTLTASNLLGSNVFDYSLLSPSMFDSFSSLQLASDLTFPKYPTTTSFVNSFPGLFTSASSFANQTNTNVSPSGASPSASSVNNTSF
E coli Lon inh: inhibitors of E. coli Lon protease, primary screen, biochemical, fluorescence polarization; purified E. coli Lon protease; inhibition, % at 7.94 µM; 360,000 compounds, 0.42% hits; AID 602123, 2011; in the data active means inhibition above about 13%, passing the limit was not always enough;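 further: 0% = enzyme with probe and DMSO and 100% = no enzyme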
Bcl-xL primary: inhibitors of human Bcl-xL, primary screen, biochemical, fluorescence polarization, HTS. inhibition, % at 10.9 µM. Bcl-2-like protein 1 (Homo sapiens), Q07817. 320,000 compounds, 0.7% hits. GST-Bcl-xL / FITC-Bim BH3 peptide fluorescence polarization;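 active means inhibition above the mean of all tested compounds plus 3 SD, cutoff set per campaign, cut at about 30% in these data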;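 further: 0% = DMSO wells and 100% = unlabeled Bim-BH3 peptide competitor; inhibitors lower millipolarization by displacing the labeled peptide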
MEX-5 binding: MEX-5 zinc finger RNA-binding disruptors – biochemical, C. elegans, fluorescence polarization, MLPCN library, primary screen | activity score (negative = inhibition of binding), % at 10 µM | Zinc finger protein mex-5 (Caenorhabditis elegans), Q9XUB2 | AID 1832, 2009 | MEX-5/FITC-TCR2 RNA binding; hits give low values | 300,000 compounds, 0.38% hits;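 active means inhibition past about -25% in most replicates, and total fluorescence under double the plate's negative control median, limit read from the data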;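 further: 0% = DMSO and -100% = 5 µM competing unlabeled TCR2 RNA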
EBV gp42 block: Epstein-Barr virus gp42 inhibitors, primary screen, biochemical, uHTS, fluorescence polarization; Fluorescence polarization binding assay, mP read-out; inhibition, % (tested at 21.74 µM); 220,000 compounds, 0.42% hits; in the data active means inhibition above about 50%
Target sequence (Q1HVG2 whole entry, looked up): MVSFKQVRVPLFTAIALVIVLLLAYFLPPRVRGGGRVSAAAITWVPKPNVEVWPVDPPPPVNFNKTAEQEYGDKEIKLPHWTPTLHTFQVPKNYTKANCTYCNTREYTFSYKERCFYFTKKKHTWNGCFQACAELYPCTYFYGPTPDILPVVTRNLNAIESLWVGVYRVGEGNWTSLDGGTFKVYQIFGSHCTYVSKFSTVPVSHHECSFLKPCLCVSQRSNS
MCL1 BIM primary: inhibitors of MCL1 binding to BIM-BH3, primary screen, biochemical, fluorescence polarization | GST-MCL1 / FITC-Bim-BH3 fluorescence polarization | inhibition, % at 10.9 µM | 320,000 compounds, 0.68% hits | Induced myeloid leukemia cell differentiation protein Mcl-1 (Homo sapiens), Q07820 | AID 2057, 2009;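 active means inhibition above the mean inhibition of all tested compounds plus 3 SD, set per campaign, cut at about 40% in these data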;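 further: 0% = DMSO wells and 100% = unlabeled Bim-BH3 peptide control; higher means more loss of mP so more displacement of Bim peptide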
E coli Lon conf: E. coli Lon protease inhibitor retest, confirmation, biochemical, fluorescence polarization; shares compounds with E coli Lon inh; purified E. coli Lon; inhibition, % at 7.94 µM; 1,400 compounds, 31% hits; AID 602230, 2012; in the data active means inhibition above about 16%;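 further: 0% = enzyme with probe and DMSO and 100% = no enzyme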
Numbers without * were called inactive; ? = inconclusive; . = no result given; + = active, no number; ! = repeats disagree.

SMILES | GLD-1 TGE inh | E coli Lon inh | Bcl-xL primary | MEX-5 binding | EBV gp42 block | MCL1 BIM primary | E coli Lon conf
Cc1cccc(NC(=O)CN2C(=O)S/C(=C\c3ccc(O)c([N+](=O)[O-])c3)C2=O)c1 | -5 | 6 | 11 | -1 | 10 | 0 | .
COc1ccc(CN2CCNC(=O)C2CC(=O)NCc2csc(C)n2)c(F)c1 (stereo not drawn) | 14 | 19* | 18 | -1 | . | 29 | 4
O=c1c(/C=C(\O)c2ccc(F)cc2)nc2ccccc2n1-c1ccccc1 | -17 | + | 3 | ? | 14 | -12 | -205
Cc1nc(CCNC(=O)CC2C(=O)NCCN2CC(C)(C)C)nc2c1CCC2 (stereo not drawn) | 18 | 22* | 28 | -1 | . | 31 | 12
CC(=O)c1cccc(NC(=O)COC(=O)c2ccccc2C)c1 | -1 | 2 | 6 | 0 | . | 3 | .
Clc1cccc(NCc2cn3cccnc3n2)c1 | 2 | 17* | 9 | -1 | -9 | -1 | -3
CCC(C)(C)n1nnnc1C(C(C)C)N(Cc1ccco1)Cc1cc2cc3c(cc2[nH]c1=O)OCO3 (stereo not drawn) | 28 | 36* | 45* | 0 | -19 | 46* | 52*
O=C(COc1ccc(F)cc1)Nc1nc(-c2ccccn2)cs1 | 6 | 19* | 5 | 0 | . | -2 | -10
CCOC(=O)c1cc(OC)c2cccc(CN3CCC(C)(C(=O)NCCOC)C3)c2c1 (stereo not drawn) | . | 97* | . | . | . | . | 46*
CCOC(=O)C1=C(N)Oc2cc(O)ccc2C1c1ccc(C)cc1 (stereo not drawn) | 2 | -2 | -1 | -1 | . | -4 | .
CCN1CCN(Cc2ccc(NC(=O)c3ccc(C)c(NC(=O)c4nccn4C)c3)cc2C(F)(F)F)CC1 | -4 | 3 | 3 | 0 | -14 | 8 | .
COc1ccc(NC(=O)c2cccc(N3C(=O)c4cccc([N+](=O)[O-])c4C3=O)c2)cc1 | 0 | 19* | 1 | 1 | . | -6 | 0
CCOC(=O)c1ccc(N(CCC2CO2)S(=O)(=O)c2ccc(C)cc2)cc1 (stereo not drawn) | . | 1 | . | . | . | . | .
COc1ccc(C(=O)N=C2SC3CS(=O)(=O)CC3N2Cc2ccccc2)cc1OC (stereo not drawn) | -3 | 16* | 1 | 1 | . | -7 | -1
O=C(CC1C=CCC1)Nc1ccccc1 (stereo not drawn) | . | 50* | . | . | . | . | -1
COc1ccc(C2=CC(c3ccc(F)cc3)n3nnnc3N2)cc1 (stereo not drawn) | 1 | 38* | 4 | -4 | 8 | -2 | -13
CCc1nc2ccc(C(=O)NCCCN3CCN(c4ccccc4F)CC3)cc2nc1CC | 1 | 9 | -2 | 3 | . | 2 | .
Cc1ccc(-n2c(C)cc(-c3csc(N)n3)c2C)cc1 | 4 | -18 | 11 | 0 | -1 | 9 | .
CCC(C(=O)NC1CCCC1)N(Cc1ccco1)C(=O)CNS(=O)(=O)c1ccccc1 (stereo not drawn) | -5 | 17* | 4 | 3 | . | -2 | 8
O=C(CCCn1c(=O)[nH]c2cc(Cl)ccc2c1=O)NCCCN1CCN(c2ccc(F)cc2)CC1 | 5 | 2 | 5 | 2 | 9 | -1 | .
COc1ccc(/C=C\C(=O)NCc2ccc3c(c2)cc(C)n3C)cc1OC | 11 | 25* | 1 | 0 | -11 | -5 | -11
CC1(C)CC(=O)C/C(=N/NC(=O)COc2ccc(Cl)cc2Cl)C1 | 23 | 25* | 5 | -1 | -5 | 15 | 7
O=c1[nH]nc(-c2ccc(F)cc2)cc1Cc1ccccc1 | 9 | 32* | 3 | -2 | -5 | 11 | 1
COc1cc2c(cc1OC)-c1cc3ccc4c(c3c[n+]1CC2)OCO4 | 40* | 156* | 170* | ? | 126* | + | 106*
CC1CCCC(C)N1C(=O)COc1ccc(C(=O)Nc2ccccc2N2CCOCC2)cc1 (stereo not drawn) | 4 | 20* | 7 | 2 | -3 | 3 | 12
SMILES | GLD-1 TGE inh | E coli Lon inh | Bcl-xL primary | MEX-5 binding | EBV gp42 block | MCL1 BIM primary | E coli Lon conf
CCCCSc1nc(N)nc2c1ncn2C1OC(CO)C(O)C1O (stereo not drawn) | . | -4 | . | . | . | . | .
COC(=O)Cc1ccc(NC(=S)NC2CC2)cc1 | -3 | -4 | 0 | 0 | -8 | 1 | .
O=S(=O)(Nc1ncccn1)c1ccc(NC(=S)Nc2ccc(Cl)cc2)cc1 | 0 | 6 | 6 | -1 | -8 | 6 | .
Cc1cc(C(C)(C)C)oc1C(=O)N(CC(=O)NC1CCCC1)Cc1ccccc1Cl | 7 | 133* | -2 | 2 | 9 | 0 | 3
CC(=O)NC(c1ccc2ccccc2c1)c1ccc2cccnc2c1O (stereo not drawn) | -2 | -6 | 14 | -4 | . | 17 | .
CC(=O)c1cccc(NC(=O)CSc2ccc(-c3ccco3)nn2)c1 | 4 | -25 | 9 | 4 | . | 10 | .
CCN1CCN(Cc2c3ccccc3cc3ccccc23)CC1 | 7 | -1 | 7 | -1 | . | 14 | .
O=C(NCc1cccnc1)c1cc(C2CCCCN2C(=O)c2cccs2)on1 (stereo not drawn) | . | -3 | . | . | . | . | .
N#C/C(=C\c1ccc[nH]1)C(=O)Nc1ccccc1F | . | 7 | . | . | . | . | .
CC/C(=C\C(=O)c1ccncc1)Nc1ccc(O)cc1 | 6 | 26* | 8 | 1 | -22 | 17 | -4
N#Cc1ccc(C(=O)N2CCCCC2c2cc(C(=O)Nc3ccc4c(c3)OCO4)no2)cc1 (stereo not drawn) | . | -3 | . | . | . | . | .
CSc1nc(NCCN(C)C)c2sc3nc(-c4ccco4)c4c(c3c2n1)CCC4 | . | 7 | . | . | . | . | .
Cc1ccc(S(=O)(=O)N2CN(Cc3ccco3)c3nc4ccccc4nc32)cc1 | 22 | 3 | 17 | 2 | -11 | 29 | .
CC(C)C(=O)NNS(=O)(=O)c1ccccc1[N+](=O)[O-] | 1 | 15* | 4 | 1 | -8 | 4 | 3
CSCC[C@@H](CO)NC(=O)[C@H]1O[C@@H](n2ccc(=O)[nH]c2=O)[C@H](O)[C@@H]1O | . | -4 | . | . | . | . | .
CCSc1nnc(Cc2cc(=O)[nH]c(=O)[nH]2)n1-c1ccc(F)cc1 | 5 | -3 | 4 | -2 | -4 | 4 | .
CC1=NN(C(=S)Nc2ccccc2)C(c2ccccc2)C1 (stereo not drawn) | 4 | 84* | 0 | -3 | -23 | -3 | 9
Cc1ccc(N(CC(=O)NCCc2ccccc2)C(=O)CCC(=O)Nc2cc(C)ccn2)cc1 | 10 | -17 | 3 | -2 | . | 1 | .
CCO[C@H]1OC(C(=O)N2CCN(Cc3ccccc3)CC2)=C[C@@H](C)[C@@H]1CCCO | 3 | 28* | 6 | 1 | -10 | 3 | 5
O=C(CC1NCCNC1=O)Nc1ccccc1 (stereo not drawn) | 0 | 4 | -13 | -1 | -9 | -1 | .
Cc1cc(C)n2nc(C)c(-c3ccccc3)c2n1 | 5 | 22* | 9 | 0 | . | 1 | -14
